The source of these data is PubChem BioAssay AID434969 (The Scripps Research Institute Molecular Screening Center, 2010).

Structures are written as SMILES. The list shows a part of the results. Values without a mark were called inactive.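 How the source made its calls: active means mean activation over three repeats above the cutoff from the earlier oxytocin receptor agonist screen (cut at about 20% in these data); inactive means the rest.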

The experiment deals with Oxytocin receptor (Homo sapiens) (UniProt P30559). The experiment can be described thus: human OXTR agonists, counter-screen for V1R agonist project, fluorescence, CHO-OTR cells, triplicate (AID 434969).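 Further: peak over minimum fluorescence ratio within a 100 second FLIPR read; 0% = DMSO only wells and 100% = oxytocin high control wells.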 The conditions noted are these: Fluo-8 calcium fluorescence, at 3 µM, hits give high values. Background: The purpose of a counterscreen is to sort out artefacts and off-target activity.
Chain of Oxytocin receptor (Homo sapiens) (P30559 whole entry, looked up): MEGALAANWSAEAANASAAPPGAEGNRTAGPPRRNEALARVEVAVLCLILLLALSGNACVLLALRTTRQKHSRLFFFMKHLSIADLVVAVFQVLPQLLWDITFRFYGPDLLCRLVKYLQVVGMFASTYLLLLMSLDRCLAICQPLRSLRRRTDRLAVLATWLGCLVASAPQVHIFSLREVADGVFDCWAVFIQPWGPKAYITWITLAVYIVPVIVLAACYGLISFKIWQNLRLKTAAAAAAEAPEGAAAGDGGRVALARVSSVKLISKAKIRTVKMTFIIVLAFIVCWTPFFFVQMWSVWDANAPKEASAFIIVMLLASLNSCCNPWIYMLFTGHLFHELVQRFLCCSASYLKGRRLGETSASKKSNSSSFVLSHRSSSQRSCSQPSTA
Consider `CCN(CC)c1ccc2cc(C(N)=O)/c(=N\NC(=O)c3ccncc3)oc2c1`, for which the activation was 15.6%.
Then `CC1(C)S[C@@H]2[C@H](N=CN3CCCCCC3)C(=O)N2[C@H]1C(=O)O`, with 0.49%; and `O=C(c1ccccc1)c1ccc(OCC(O)CN2CCCC2)cc1` (stereo not drawn), with 2.06%; and `Fc1cccc(Cl)c1COc1ccc(-c2nnco2)cc1`, with -0.58%.
Then `O=c1c2cc(Br)ccc2nc(-c2cccc(Cl)c2)n1O`, with 15.4%.
As to `Cc1cc(C)c(/C=C2\C(=O)Nc3ccccc32)[nH]1`, the activation was 16.6%.
In the case of `CCN(CC)c1ccc(/C=N/NC(=O)c2cnccn2)c(O)c1`, the activation was 9.1%.
Take `O=C(CN1CCN(c2cccc(Cl)c2)CC1)Nc1ccc(S(=O)(=O)N2CCOCC2)cc1`: the activation was 5.65%.
